# Data: PubChem BioAssay (Tox21)
# A number with no mark means an inactive call. Results filed as inconclusive are left out. Entries that show only a call come without a potency. Calls of active or inactive are those of the source. Calls come from the whole dose curve; as a rule, active = well fitted curve in the direction sought with a large enough effect in the repeat runs; inconclusive = weak or mixed curves; inactive = no such curve, though single readings can be large; an effect the other way counts as inactive or inconclusive.
# Columns and labels:
# [1] = A CellTox Green Cytotoxicity Assay to monitor cytotoxicity in HEK293 cells - 32 hour (AID 1224881); note: nearly all actives have a fitted effect of over 40% in size
# Method in brief: (§1)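 HEK293 cells premixed with CellTox Green dye were seeded at 600 cells/well and left 5 h at 37 C/5% CO2 before pin transfer of 23 nL compound in DMSO. Fluorescence from dye bound to dead-cell DNA was read during 40 h treatment.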
# [2] = A CellTox Green Cytotoxicity Assay to monitor cytotoxicity in HepG2 cells - 0 hour (AID 1224882); note: nearly all actives have a fitted effect of over 35% in size
# Method in brief: (§2)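 HepG2 cells were seeded together with the CellTox Green dye at 600 cells/well, left 5 h at 37 C/5% CO2, then given compounds in DMSO. Fluorescence from dye bound to dead-cell DNA was read repeatedly over 40 h of treatment at 37 C.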
# [3] = A CellTox Green Cytotoxicity Assay to monitor cytotoxicity in HEK293 cells - 8 hour (AID 1224884); note: nearly all actives have a fitted effect of over 35% in size
# Method in brief: as §1
# [4] = qHTS RealTime-Glo MT Cell Viability Assay in HepG2 cells - 16 hour (AID 1224885); note: nearly all actives have a fitted effect of over 50% in size
# Method in brief: (§3)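 Cells + NanoLuc/prosubstrate dispensed (600 cells/well) → 5 h at 37 C/5% CO2 → compounds in DMSO transferred → 40 h incubation at 37 C, luminescence read at 0, 8, 16, 24, 32, 40 h.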
# [5] = qHTS RealTime-Glo MT Cell Viability Assay in HEK293 cells - 24 hour (AID 1224886); note: nearly all actives have a fitted effect of over 50% in size; note: potency is the fitted concentration of half-maximal effect
# Method in brief: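 Tox21 10K qHTS, HEK293, 600 cells/well, RealTime-Glo reagent co-dispensed with cells; 5 h preincubation, compound by pintool, 37 C, luminescence at 0–40 h.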
# [6] = A CellTox Green Cytotoxicity Assay to monitor cytotoxicity in HEK293 cells - 16 hour (AID 1224888); note: nearly all actives have a fitted effect of over 35% in size
# Method in brief: as §1
# [7] = qHTS RealTime-Glo MT Cell Viability Assay in HepG2 cells - 0 hour (AID 1224889); note: nearly all actives have a fitted effect of over 50% in size; note: potency is the fitted concentration of half-maximal effect
# Method in brief: as §3
# [8] = A CellTox Green Cytotoxicity Assay to monitor cytotoxicity in HepG2 cells - 8 hour (AID 1224890); note: nearly all actives have a fitted effect of over 45% in size
# Method in brief: as §2
# [9] = qHTS RealTime-Glo MT Cell Viability Assay in HEK293 cells - 8 hour (AID 1224887); note: top concentration of the series differs between compounds; nearly all actives have a fitted effect of over 50% in size
# Method in brief: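 HEK293 cells mixed with RealTime-Glo reagents (NanoLuc plus cell-permeant prosubstrate) at 600 cells/well, preincubated 5 h at 37 C/5% CO2, then given 23 nL compound in DMSO. Nonlytic luminescence from viable cells was read at 0, 8, 16, 24, 32 and 40 h.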
# [10] = A CellTox Green Cytotoxicity Assay to monitor cytotoxicity in HepG2 cells - 32 hour (AID 1224883); note: nearly all actives have a fitted effect of over 50% in size
# Method in brief: as §2
Structure (SMILES),outcome [1],Potency [2],outcome [3],outcome [4],Potency [5],outcome [6],Potency [7],outcome [8],Potency [9],Potency [10]
CN(C)C(=O)Oc1cccc([N+](C)(C)C)c1,inactive,inactive,inactive,inactive,inactive,inactive,inactive,inactive,–,–
Cc1ccc(C(=O)c2ccc(CC(=O)O)n2C)cc1,inactive,–,inactive,inactive,–,inactive,–,–,inactive,–
COc1c(N2CCNC(C)C2)c(F)cc2c(=O)c(C(=O)O)cn(C3CC3)c12 (stereo not drawn),–,inactive,inactive,inactive,inactive,inactive,inactive,inactive,inactive,inactive
C=COCC1CCC(COC=C)CC1 (stereo not drawn),inactive,inactive,inactive,inactive,inactive,inactive,inactive,inactive,–,–
Cc1ccc(-c2ncc(Cl)cc2-c2ccc(S(C)(=O)=O)cc2)cn1,inactive,inactive,inactive,inactive,–,inactive,–,inactive,inactive,–
C=C(C)C(=O)OCC(O)CO (stereo not drawn),inactive,inactive,–,inactive,inactive,inactive,inactive,inactive,inactive,–
COC(=O)C1=C(C)NC(C)=C(C(=O)OC(C)C)C1c1cccc2nonc12 (stereo not drawn),inactive,inactive,inactive,–,–,inactive,1.07 µM (active),inactive,–,–
CC(C)(C#N)Nc1nc(Cl)nc(NC2CC2)n1,inactive,inactive,–,inactive,inactive,inactive,inactive,inactive,inactive,–
CCCCCCCCCC[N+](C)(C)[O-],inactive,inactive,inactive,inactive,inactive,inactive,–,inactive,inactive,–
C[C@H]1[C@H](NC(=O)/C(=N/OC(C)(C)C(=O)O)c2csc(N)n2)C(=O)N1S(=O)(=O)O (stereo in doubt),–,inactive,inactive,inactive,inactive,inactive,inactive,inactive,inactive,inactive
CC1=CCC(O)(C(C)C)CC1 (stereo not drawn),–,inactive,inactive,inactive,inactive,inactive,inactive,inactive,inactive,inactive
O=C1c2ccccc2C(=O)c2cc(O)ccc21,inactive,inactive,inactive,inactive,–,inactive,inactive,inactive,–,–
CC1=NN(c2cc(S(=O)(=O)O)ccc2Cl)C(=O)C1N=Nc1ccccc1 (stereo not drawn),–,inactive,inactive,inactive,inactive,inactive,inactive,inactive,inactive,inactive
CC(N)C12CC3CC(CC(C3)C1)C2 (stereo not drawn),inactive,inactive,–,inactive,–,inactive,inactive,inactive,inactive,–
O=CN(CCO)CCO,inactive,inactive,–,inactive,inactive,inactive,inactive,inactive,inactive,–
CCCCCCC1CCC(=O)O1 (stereo not drawn),inactive,inactive,–,inactive,inactive,inactive,inactive,inactive,inactive,–
c1coc(CNc2ncnc3nc[nH]c23)c1,–,inactive,inactive,inactive,inactive,inactive,inactive,inactive,inactive,inactive
C=C[Si](OC(C)=O)(OC(C)=O)OC(C)=O,inactive,inactive,–,inactive,inactive,inactive,inactive,inactive,inactive,–
CC(C)(CCC(=O)O)C(=O)O,inactive,inactive,–,inactive,inactive,inactive,inactive,inactive,–,–
NC(=O)N[C@@H](CCC(=O)O)C(=O)O,inactive,–,–,inactive,inactive,inactive,inactive,inactive,inactive,inactive
CCN(Cc1ccccc1)c1ccccc1,–,inactive,inactive,inactive,21.6 µM (active),inactive,inactive,inactive,inactive,inactive
CC1=C(C/C=C(\C)CCC[C@H](C)CCC[C@H](C)CCCC(C)C)C(=O)c2ccccc2C1=O,inactive,inactive,inactive,inactive,–,inactive,inactive,inactive,inactive,–
CCCc1nn(C)c2c(=O)[nH]c(-c3cc(S(=O)(=O)N4CCN(C)CC4)ccc3OCC)nc12,inactive,inactive,inactive,inactive,–,inactive,inactive,inactive,–,–
CCN1CCOCC1,–,inactive,inactive,inactive,–,inactive,inactive,inactive,inactive,inactive
C=CCCC(=O)O,–,inactive,–,inactive,inactive,inactive,inactive,inactive,–,inactive
NC(=O)NC1N=C([O][Al])NC1=O (stereo not drawn),–,inactive,inactive,inactive,inactive,inactive,inactive,inactive,inactive,–
CC(C)c1ccc2ncccc2c1,–,inactive,inactive,inactive,–,inactive,inactive,inactive,inactive,inactive
CCOC(=O)c1ccccc1,–,inactive,–,inactive,inactive,inactive,inactive,inactive,–,inactive
CCCCCCC#CC(=O)OC,–,inactive,inactive,inactive,inactive,inactive,inactive,inactive,–,inactive
Nc1ccn([C@@H]2O[C@H](CO)[C@@H](O)C2(F)F)c(=O)n1,–,inactive,inactive,inactive,–,inactive,inactive,inactive,–,inactive
